Assay outcomes as filed in PubChem BioAssay.
Rows were chosen to be rich in hits. Some 9.4% of all compounds tested hit in one or more screens of this group.
SMN2 splice enh = enhancers of SMN2 splice variant expression; HEK293 SMN2-luciferase splicing reporter, luminescence, 30-36 h; Potency, µM (top dose mostly 46.1 µM), for the others: top-dose activity change, positive = activation, hits mostly activators; 2.8% of 210,000 active; note: % of control where 0% means no effect; nearly all actives have a fitted effect of over 55% in size
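qHTS luciferase splicing reporter: luminescence rises when SMN2 exon 7 is included in transfected HEK293 cells. Compound exposure lasted 30-36 h at 37C, with 4.5 mM final sodium butyrate as control, followed by a ONE-Glo read.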
ELG1 repair inh = ELG1-dependent DNA repair inhibition; HEK293T ELG1-luciferase reporter, luminescence, 16 h; DNA damage induced by 5-fluorouridine; Potency, µM (titrated, usually from 46.1 µM), inactives show at the highest dose activity change, negative = inhibition, actives largely listed as inhibitors; 2.3% of 330,000 active; note: % is set by controls: 0 for no effect and ±100 for the full control effect; nearly all actives have a fitted effect of over 55% in size
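HEK293T cells expressing luciferase-tagged ELG1 (2,000/well) received 5-Fluorouridine plus compound or DMSO for 16 hr at 37 °C. Luciferase was read by ONE-Glo luminescence after 30 min at room temperature.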
Rab9 prom act = Rab9 promoter activation. Huh7 Rab9 promoter-luciferase reporter, luminescence, 24 h. Potency, µM (series often up to 9.22 µM), without a hit: at the highest dose activation, negative = inhibition, most hits filed as activators. 2.8% of 320,000 active; note: % of control where 0% means no effect; nearly all actives have a fitted effect of over 60% in size
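Huh7 cells stably carrying Rab9 promoter–luciferase reporter, plated 1500 cells/well, compound added after 2 h and incubated 24 h at 37 °C; luciferase luminescence then read after 10 min with detection reagent.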
NPC1 promoter act = activates the NPC1 promoter | Potency, µM (doses to about 9.22 µM), inactives show top-dose activation, usual class: activators | Huh7 NPC1 promoter luciferase reporter, 24 h | 2.4% of 320,000 active; note: % of control where 0% means no effect; nearly all actives have a fitted effect of over 60% in size
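NPC1 promoter–luciferase Huh7 cells; 24 h compound; luminescence.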
ELG1 genotox = inducers of genotoxicity in HEK293T ELG1-luciferase cells. AID 504466. Potency, µM (series often up to 46 µM), without a hit: at the top dose activity change, positive = activation, most hits filed as activators. HEK293T ELG1-luciferase reporter, luminescence, 16 h. 1.3% of 330,000 active; note: % of control where 0% means no effect; nearly all actives have a fitted effect of over 60% in size
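Genotoxicity was scored as increased ELG1-luciferase reporter signal, measured by ONE-Glo luminescence (30 min, room temperature). Compound or vehicle exposure of the HEK293T reporter cells lasted 16 hr at 37°C.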
FLuc modulator = inhibits or activates purified firefly luciferase, miR-21 counter-screen. 6.9% of 360,000 active. Potency, µM (titrated, usually from 57.5 µM), for inactives: at the top dose activity change, negative = inhibition, usual class: inhibitors. purified FLuc, Km substrates, luminescence inhibition. P08659;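 note: plate controls were vehicle for no effect and reference inhibitor for full effect; nearly all actives have a fitted effect of over 55% in size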
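Purified P. pyralis luciferase, 10 nM final, with Km-level 10 uM D-luciferin and 10 uM ATP in 50 mM Tris acetate pH 7.5, 10 mM Mg acetate, 0.01% Tween-20, 0.05% BSA; 6-point qHTS titration about 60 µM downward; luminescence read.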
ELG1 FLuc counter = luciferase inhibition in cell-free luciferin readout for ELG1 hits; shares compounds with ELG1 repair inh; 3% of 350 active; AID 624247; cell-free firefly luciferase luminescence counter-screen, ViewLux; Potency, µM (top dose mostly 46.1 µM), without a hit: at the highest dose activity change, negative = inhibition, most hits filed as inhibitors; note: % is set by controls: 0 for no effect and ±100 for the full control effect
ELG1-Luc inh = human ELG1 repair inhibition, luciferase-tagged ELG1 confirmation. shares compounds with ELG1 repair inh. HEK293T ELG1-luciferase levels, luminescence; cells co-treated with 5-fluorouridine. Potency, µM (series often up to 46.1 µM), inactives show at the top dose activity change, negative = inhibition, hits mostly inhibitors. 68% of 670 active; note: % is set by controls: 0 for no effect and ±100 for the full control effect; nearly all actives have a fitted effect of over 55% in size
ELG1-Luc MMS = MMS-stimulated human ELG1 repair inhibition, confirmed. 53% of 670 active. Potency, µM (highest dose often 46.1 µM), without a hit: top-dose activity change, negative = inhibition, hits mostly inhibitors. HEK293T luciferase-tagged ELG1 level, MMS stimulated. AID 624249. shares compounds with ELG1 repair inh; note: % is set by controls: 0 for no effect and ±100 for the full control effect; nearly all actives have a fitted effect of over 60% in size
ELG1 5-FU = confirmation of ELG1 repair inhibitors: viability with 5FU; Potency, µM (top dose mostly 46.1 µM), inactives show at the highest dose activity change, negative = viability loss, actives largely listed as cytotoxic; cell viability with 5-FU, ELG1-dependent repair; shares compounds with ELG1 repair inh; 670 tested, under 10 active;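 note: ELG1-luc HEK293T cells cotreated with 5-fluorouridine at 10 µM final; viability measured 16 h after compound addition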
ELG1 MMS cell = confirmation of ELG1 repair inhibitors: viability with MMS | shares compounds with ELG1 repair inh | Potency, µM (doses to about 46.1 µM), inactives show at the top dose activity change, negative = viability loss, hits mostly cytotoxic | AID 624251 | 33% of 670 active | Cell viability with MMS, ELG1-dependent DNA repair;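 note: ELG1-luc HEK293T cells co-treated with 10 µM MMS; viability read 16 h after compound addition; % is set by controls: 0 for no effect and ±100 for the full control effect; nearly all actives have a fitted effect of over 60% in size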
ELG1 unstim viab = affects unstimulated cell viability, ELG1 hit counter-screen. Potency, µM (titrated, usually from 45.9 µM), without a hit: at the highest dose activity change, negative = loss of viability, hits mostly cytotoxic. shares compounds with ELG1 repair inh. 8% of 900 active. cell viability counter-screen, unstimulated, luminescence;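 note: compound exposure lasted 16 hours before reading; % is set by controls: 0 for no effect and ±100 for the full control effect; nearly all actives have a fitted effect of over 55% in size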
FLuc biochem = firefly luciferase inhibition counter-screen | purified firefly luciferase, luminescence counter-screen | AID 624253 | shares compounds with ELG1 repair inh | Potency, µM (series often up to 57.5 µM), without a hit: at the top dose activity, negative = inhibition, hits mostly inhibitors | 10% of 350 active; note: % is set by controls: 0 for no effect and ±100 for the full control effect
* hit, by the source's call; [ ] = dose if it differs, or a comment. Calls come from the whole dose curve; as a rule, active = well fitted curve in the direction sought with a large enough effect; inconclusive = small, poorly fitted or top-dose-only effect, or another doubt; inactive = no such curve, though single readings can be large; an effect the other way counts as inactive or inconclusive. Potency is the fitted concentration of half-maximal effect.

Results for COc1ccc(CCN(Cc2nc3ccccc3c(=O)[nH]2)C(=O)c2ccco2)cc1 ?
SMN2 splice enh: inconclusive; ELG1 repair inh: inconclusive; Rab9 prom act: -1%; NPC1 promoter act: -2%; ELG1 genotox: -5%; FLuc modulator: -3%

How did CN(c1ncnc(N)c1[N+](=O)[O-])C1CCCCC1 do in these assays?
ELG1 repair inh: 1.8µM*; Rab9 prom act: -5%; NPC1 promoter act: 17%; ELG1 genotox: -12%[9.26 µM]; FLuc modulator: -4%; ELG1-Luc inh: 3.1µM*; ELG1-Luc MMS: 13µM*; ELG1 5-FU: -8%; ELG1 MMS cell: -5%; ELG1 unstim viab: inconclusive

What do the screens show for `COc1ccc(-c2cc(C(F)(F)F)n3ncc(C(=O)NCC4CCCO4)c3n2)cc1OC` (centres undefined)?
SMN2 splice enh: -18%; ELG1 repair inh: 0.58µM*; Rab9 prom act: -10%; NPC1 promoter act: -1%; ELG1 genotox: 8%; FLuc modulator: 0%; ELG1 FLuc counter: 10%; ELG1-Luc inh: 0.89µM*; ELG1-Luc MMS: 13%; ELG1 5-FU: inconclusive; ELG1 MMS cell: -3%; ELG1 unstim viab: -3%; FLuc biochem: 2%

How did CN(CCCC(=O)Nc1ccncc1)S(=O)(=O)c1ccc(Cl)cc1 do in these assays?
SMN2 splice enh: -35%; ELG1 repair inh: 2.3µM*; Rab9 prom act: -21%; NPC1 promoter act: -8%; ELG1 genotox: -25%; FLuc modulator: 1%; ELG1 FLuc counter: 18%; ELG1-Luc inh: -17%; ELG1-Luc MMS: 7.9µM*; ELG1 5-FU: -7%; ELG1 MMS cell: 7.9µM*; ELG1 unstim viab: inconclusive; FLuc biochem: -6%

What do the screens show for `COc1ccccc1CNC(=O)CCCN1C(=O)CSc2c1c(C)nn2-c1ccccc1`?
FLuc modulator: -1%

Results for Cc1ccc2nc(-c3ccc(C)c(NC(=O)COc4ccc(Br)cc4)c3)oc2c1 ?
ELG1 FLuc counter: 68%; ELG1 unstim viab: -1%; FLuc biochem: inconclusive
